This is a sample that favours compounds with a hit; in the whole collection about 8.3% have one here.
MARV entry inh – Marburg virus entry inhibition. Marburg virus pseudotyped entry inhibition, cell reporter. Potency, µM (titrated, usually from 37.8 µM), usual class: inhibitors. 1.8% of 300,000 active; calls by dose curve; tested in HEK293 cells
FMDV antiviral – blocks foot and mouth disease virus; FMDV antiviral cell-based qHTS; Potency, µM (series often up to 57.9 µM), hits mostly inhibitors; 1.2% of 410,000 active; AID 1159524; calls by dose curve; tested in HEK293T cells; note: read-out not given here; nearly all actives have a fitted effect of over 45% in size
HCV inhibitor – inhibitors of hepatitis C virus infection | Huh7.5.1 HCVcc-Cre infection, luciferase reporter, 44 h | Potency, µM (titrated, usually from 41.8 µM), hits mostly inhibitors | 3.4% of 340,000 active | AID 651820
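Luciferase read-out (15 sec integration) after a 15 min room-temperature substrate step quantifies HCVcc-Cre infection. Cells, 1,000 per well, had compound added 4 h post-plating, then virus at ~0.5 moi, and were cultured 44 h.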
Lassa entry inh – blocks Lassa virus binding to or entry into cells; Lassa virus pseudotype entry inhibition, cell reporter; AID 540256; 1.2% of 300,000 active; Potency, µM (series often up to 37.9 µM), hits mostly inhibitors; calls by dose curve; tested in HEK293 cells; note: nearly all actives have a fitted effect of over 50% in size
HCMV antiviral – inhibitors of human cytomegalovirus; HFF cells, HCMV-luciferase reporter, 72 h; active compounds read low; activity change, negative = inhibition, % at 57.5 µM; 4.5% of 410,000 active; AID 1259415; in the data active = activity change below about -60%; inconclusive = no clear call, values can overlap the other calls; inactive = above about -39%
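Steps: HFFs plated, 16 h 37C; compounds added; HCMV-luciferase added to MOI 1 PFU/cell; 72 h 37C; OneGlo reagent, 5 min room temperature; luminescence read, normalized to controls.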
Giardia FBPA inh – inhibitors of Giardia lamblia fructose-1,6-bisphosphate aldolase; A8B2U2; purified Giardia FBPA; Potency, µM (titrated, usually from 59.6 µM), usual class: inhibitors; 0.71% of 290,000 active; AID 2451; note: nearly all actives have a fitted effect of over 55% in size
Target sequence (A8B2U2 whole entry, looked up): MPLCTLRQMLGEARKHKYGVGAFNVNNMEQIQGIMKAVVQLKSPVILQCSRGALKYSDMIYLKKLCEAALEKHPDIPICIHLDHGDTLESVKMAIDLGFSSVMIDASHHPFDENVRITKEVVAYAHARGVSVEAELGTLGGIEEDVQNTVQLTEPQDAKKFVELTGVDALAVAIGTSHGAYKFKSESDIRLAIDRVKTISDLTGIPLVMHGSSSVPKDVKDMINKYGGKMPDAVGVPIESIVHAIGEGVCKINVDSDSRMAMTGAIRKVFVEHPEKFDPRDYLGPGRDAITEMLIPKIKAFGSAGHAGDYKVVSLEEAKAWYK
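40 nM FBPA preincubated 10 min at RT with compound (up to 57.5 uM final), then substrate plus GAPDH/TPI/NAD/arsenate coupling and diaphorase/resazurin added. Fluorescence read after 20 min at RT, 525/598 nm.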
Each line names hits and unclear results; the compound was inactive in the other large screens; ! = not active in a repeat. Unless noted, calls come from the whole dose curve; as a rule, active = well fitted curve in the direction sought with a large enough effect; inconclusive = small, poorly fitted or top-dose-only effect, or another doubt; inactive = no such curve, though single readings can be large; an effect the other way counts as inactive or inconclusive.

CCOc1ccc(N2C(N)=NC(N)=NC2(C)C)cc1	MARV entry inh inconclusive, HCMV antiviral -68.1
COC(=O)[C@H]1C[C@H](C(=O)O)[C@@H](C)C1(C)C	HCMV antiviral -94.5 (no result: MARV entry inh, Lassa entry inh, Giardia FBPA inh)
CSc1ccc2cc(CNCc3ccccc3F)c(N3CCCC(CO)C3)nc2c1 (stereo unspecified)	none (no result: MARV entry inh, HCV inhibitor, Lassa entry inh, HCMV antiviral, Giardia FBPA inh)
O=c1cc[nH]c(=S)[nH]1	FMDV antiviral inconclusive, Giardia FBPA inh 16µM (no result: MARV entry inh, HCV inhibitor, Lassa entry inh, HCMV antiviral)
Nc1[nH]c2cc([N+](=O)[O-])ccc2c1-c1ccccn1	HCV inhibitor 12.6µM
CCOC(=O)CSc1nc2ccccc2c(=O)n1CCc1ccc(OC)c(OC)c1	FMDV antiviral inconclusive, Lassa entry inh inconclusive (no result: MARV entry inh, HCV inhibitor, Giardia FBPA inh)
COc1ccc(-c2nn(-c3ccccc3)cc2/C=N/NC(N)=S)cc1OC	MARV entry inh inconclusive, HCV inhibitor 11µM, Lassa entry inh inconclusive
COc1ccc(Sc2nnc(Cc3ccccc3)c3ccccc23)cc1	MARV entry inh inconclusive, FMDV antiviral inconclusive, HCMV antiviral -89 (no result: HCV inhibitor)
CN(CCOc1ccccc1)CC(=O)Nc1cccc(C#N)c1	HCMV antiviral -65
C=C(Nc1ccc(OC)cc1)C(=O)OC	none (no result: FMDV antiviral, HCV inhibitor, Lassa entry inh, HCMV antiviral)
COc1ccccc1NC(=O)Cc1nn(C)c(=O)c2ccccc12	MARV entry inh inconclusive, FMDV antiviral inconclusive, HCV inhibitor inconclusive (no result: HCMV antiviral)
C[n+]1c(/C=C/c2ccc3c(c2)OCO3)ccc2ccccc21	MARV entry inh inconclusive, HCMV antiviral -66
COc1ccc(-n2c(CNc3ccc(C)cc3)nnc2SCc2ccccc2)cc1	MARV entry inh inconclusive, Lassa entry inh 11.2µM, Giardia FBPA inh inconclusive
CCOc1ccc(N2C(=O)C(=O)/C(=C(/O)c3ccccc3)C2c2ccccc2[N+](=O)[O-])cc1 (stereo unspecified)	MARV entry inh inconclusive, HCMV antiviral -73.0
CCCCCCCCCn1ccc(=N)cc1	MARV entry inh inconclusive, FMDV antiviral 20µM, HCV inhibitor 0.04µM, Lassa entry inh inconclusive, HCMV antiviral -95
COc1ccc(OCc2nc(N)nc(Nc3ccccc3OC)n2)cc1	MARV entry inh inconclusive, HCV inhibitor 14.1µM, Lassa entry inh inconclusive, HCMV antiviral inconclusive
Cc1cc(C(=O)COC(=O)c2n[nH]c3ccccc23)c(C)n1CC1CCCO1 (stereo unspecified)	MARV entry inh 7.1µM, FMDV antiviral inconclusive, HCV inhibitor inconclusive, Lassa entry inh inconclusive
O=C(/C=C/c1ccc(O)c(O)c1)O[C@@H]1C[C@@](O)(C(=O)O)C[C@H](O)[C@@H]1O	none (no result: MARV entry inh, FMDV antiviral, HCV inhibitor, Lassa entry inh, HCMV antiviral)
Cc1ccc(-c2csc3ncnc(Nc4ccc(N5CCOCC5)cc4)c23)cc1	MARV entry inh inconclusive, FMDV antiviral inconclusive, HCV inhibitor inconclusive, Lassa entry inh 13µM, HCMV antiviral -90
CN(CCOc1ccccc1)CC(=O)Nc1cccc(Br)c1	HCV inhibitor inconclusive, Giardia FBPA inh inconclusive
OC[C@@H]1CN(Cc2ccccc2)C[C@H](n2cnc3c(NC4CC4)ncnc32)O1	none (no result: MARV entry inh, HCV inhibitor, Lassa entry inh, Giardia FBPA inh)
CCC(CC)C(=O)Nc1c(C(=O)N2CCN(c3ccccc3)CC2)oc2ccccc12	MARV entry inh inconclusive, Lassa entry inh inconclusive, HCMV antiviral -79! (no result: Giardia FBPA inh)
Cc1ccc(-c2nnc(-c3ccccc3)o2)cc1	MARV entry inh 16µM, Lassa entry inh 10µM
CC1CC(C)CN(CCCNC(=O)c2cn(C)c3ccc(S(=O)(=O)N4CCCC4)cc3c2=O)C1 (stereo unspecified)	none
COc1ccc(NS(=O)(=O)c2cccc(NC(=O)c3ccc(Cl)nc3)c2)cc1	MARV entry inh inconclusive, FMDV antiviral 32µM, HCV inhibitor 2.8µM, Lassa entry inh 5µM, HCMV antiviral -89
C[C@@H](CN1c2ccccc2Sc2ccccc21)N(C)C	MARV entry inh inconclusive (no result: FMDV antiviral, HCV inhibitor, Lassa entry inh, HCMV antiviral)
COc1cc(/C=C/C(=O)C2C(=O)C=C(C)OC2=O)cc(OC)c1O (stereo unspecified)	FMDV antiviral 18µM, HCV inhibitor inconclusive, HCMV antiviral -90, Giardia FBPA inh inconclusive
Cc1cccc(OCC(=O)OCC(=O)N2CCCc3ccccc32)c1C	none (no result: MARV entry inh, Lassa entry inh, Giardia FBPA inh)
C/C1=C\[C@@H](O)C(C(C)C)C(OC(=O)c2ccc(O)cc2)C/C(C)=C/CC1 (stereo partly specified)	none (no result: MARV entry inh, FMDV antiviral, HCV inhibitor, Lassa entry inh, HCMV antiviral)
COc1cccc(-c2cc(C(=O)NCc3ccco3)no2)c1	Lassa entry inh inconclusive
O=C(COC(=O)c1ccccc1O)NCc1ccccc1Cl	HCV inhibitor inconclusive, HCMV antiviral -65 (no result: MARV entry inh, Lassa entry inh, Giardia FBPA inh)
CCOC(=O)CNC(=O)CSc1ncnc2c1cnn2-c1ccc(Cl)cc1	none
CCCCc1nc2ccccc2c(N)c1CCC (tested in a mixture with another compound)	MARV entry inh 17.8µM, FMDV antiviral inconclusive, Lassa entry inh inconclusive, HCMV antiviral -67.8
CCC(CO)Nc1nc(CN2CCCCC2)nc2scc(-c3ccccc3)c12 (stereo unspecified)	MARV entry inh inconclusive, HCV inhibitor inconclusive, HCMV antiviral -69
COc1ccc(NC(=O)CSc2nc3c(c(=O)[nH]2)CCC3)cc1	none (no result: HCV inhibitor, Giardia FBPA inh)
CO[C@H]1COC(=O)[C@@H](Cc2ccccc2)NC(=O)[C@@H](C)COC(=O)C/C=C\[C@@H]1C	none (no result: MARV entry inh, FMDV antiviral, HCV inhibitor, Lassa entry inh, HCMV antiviral)
[O-]/C(=C(\C(=S)Nc1cccc2ccccc12)[n+]1ccccc1)c1ccc2c(c1)OCCO2	MARV entry inh inconclusive, Giardia FBPA inh 10µM
COc1ccc2cc(C(=O)CS(=O)(=O)c3ccc(Cl)cc3)c(=O)oc2c1	none (no result: MARV entry inh, FMDV antiviral, HCV inhibitor, Lassa entry inh, Giardia FBPA inh)
Oc1cccc(Nc2cc3[nH]c(-c4ccccc4)cc3cn2)c1	HCMV antiviral -87 (no result: MARV entry inh, FMDV antiviral, HCV inhibitor, Lassa entry inh, Giardia FBPA inh)
c1ccc(CNc2nc(CN3CCOCC3)nc3scc(-c4ccccc4)c23)cc1	MARV entry inh inconclusive
COc1cccc(N2C(N)=NC(N)=NC2(C)C)c1	Lassa entry inh inconclusive, HCMV antiviral -66.7
COc1ccc(/C=C/c2c([N+](=O)[O-])c(=O)n(C)c(=O)n2C)cc1OC	MARV entry inh inconclusive (no result: FMDV antiviral)
C=CCSc1ncnc2c1oc1nc3c(cc12)COC(C)(C)C3	none
CC(=O)c1cc(-c2ccccc2)n(CC(=O)NCc2ccccc2C)c1C	none (no result: HCV inhibitor, Lassa entry inh, Giardia FBPA inh)
COc1cc2c(c3oc(-c4ccccc4)cc(=O)c13)C=CC(C)(C)O2	FMDV antiviral inconclusive, HCV inhibitor 1µM, HCMV antiviral inconclusive (no result: MARV entry inh, Lassa entry inh)
Cc1cccc(Cn2cc(S(=O)(=O)c3ccccc3)c(=O)c3cc(F)c(N4CCOCC4)cc32)c1	Lassa entry inh inconclusive (no result: MARV entry inh, HCV inhibitor, Giardia FBPA inh)
CN(C)c1ccc(/C=N/NC(=O)c2ccc3c(c2)OCCO3)cc1	none (no result: MARV entry inh, Lassa entry inh)
COc1cc(C(=O)NC(=S)N(CCc2ccccc2)CCc2ccccc2)cc(OC)c1OC	MARV entry inh 3.2µM, HCV inhibitor inconclusive, Lassa entry inh inconclusive
COc1ccc(SCCc2nnc(-c3ccccc3)o2)cc1	HCMV antiviral -98 (no result: MARV entry inh, Lassa entry inh)
O=C(COC(=O)c1ccc(O)cc1O)NC1CCS(=O)(=O)C1 (stereo unspecified)	none
OC(CNCCc1ccc(C(F)(F)F)cc1)COc1cccc2ccccc12 (stereo unspecified)	MARV entry inh inconclusive, FMDV antiviral inconclusive, HCV inhibitor inconclusive, Lassa entry inh inconclusive
